Data as given in PubChem BioAssay (NCATS).
Inconclusive results are not listed. A call without a number means that no potency is given here. Active and inactive are the calls of the source. Calls come from the whole dose curve; as a rule, active = well fitted cell-killing curve with a large enough effect; inconclusive = small, poorly fitted or top-dose-only effect, or effect the other way; inactive = flat fitted curve, though single readings scatter.

These compounds were tested on C33A (assay: Primary qHTS to identify gynecologic anti-cancer compounds using libraries of approved drugs and bioactive compounds (AID 1345084; note: nearly all actives have a fitted effect of over 55% in size)). Conditions: Gynecologic cancer cell panel viability, ATPlite luminescence, 48 h; series mostly up to 57.5 µM.
Method in brief: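 Cells, 1,000 per well, plated 16 h, then exposed 48 h at 37 C to compounds. Viability by ATPlite luminescence after 15 min at room temperature.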
Potency is the fitted concentration of half-maximal effect.

SMILES	Potency	activity change, negative = cytotoxicity
COc1ccc(-c2nc(-c3ccc(-c4cccc(Cl)c4)o3)[nH]c2-c2ccc(OC)cc2)cc1	inactive	–
CC(=O)c1c(O)cc(O[C@@H]2O[C@H](CO)[C@@H](O)[C@H](O)[C@H]2O)cc1O	inactive	–
C=C1C(O)C(O)C2(CC3C(C)=CCC4C(C)(CO)CCCC34C)OC2C1O (stereo unspecified)	inactive	–
O=C1NC(Cc2c[nH]c3ccccc23)C(=O)NC1Cc1c[nH]c2ccccc12 (stereo unspecified)	inactive	–
CC1CCC2(C=O)C(CO)=CCCC2C1(C)CC(=O)O (stereo unspecified)	inactive	–
COc1cc(C)c(C(=O)O[C@H]2[C@@H](OC(C)=O)[C@H](n3ccc(=O)[nH]c3=O)O[C@@H]2CO)c(OC)c1	inactive	–
COC(=O)C1=CO[C@@H](O[C@@H]2O[C@H](CO)[C@@H](O)[C@H](O)[C@H]2O)[C@@H]2[C@@](C)(O)[C@@H](OC(=O)/C=C/c3ccc(O)cc3)C[C@]12O	inactive	–
C[C@@H]([C@@H](O)c1ccc(O)cc1)N1CCC(O)(c2ccccc2)CC1	inactive	–
N#C[C@@H]1C[C@H](F)CN1C(=O)CNC1[C@H]2CN(C(=O)c3ccc(F)cc3)C[C@@H]12 (stereo partly specified)	inactive	–
C=C1CCC2C(C)(C(=O)OC)CCCC2(C)C1CCC(C)CC(=O)O (stereo unspecified)	inactive	–
C[C@@H]1C(=O)O[C@H]2C[C@]34[C@H]5C[C@@H](C(C)(C)C)[C@]36[C@@H](OC(=O)[C@H]6O)O[C@]4(C(=O)O5)[C@]21O	inactive	–
COC(=O)C1=COC(O[C@@H]2O[C@H](CO)[C@@H](O)[C@H](O)[C@H]2O)[C@H]2[C@@H]1[C@H](OC(=O)CCc1ccc(O)cc1)C[C@]2(C)O (stereo partly specified)	inactive	–
CC(=O)OC[C@H]1O[C@H](O[C@]2(CO)O[C@H](CO)[C@@H](OC(=O)/C=C/c3ccccc3)[C@@H]2O)[C@H](O)[C@@H](O)[C@@H]1O	inactive	–
C=C(C)C1CC[C@]2(C(=O)O)CC[C@]3(C(=O)O)[C@H](CCC4[C@@]5(C)CC[C@H](O)C(C)(C)C5CC[C@]43C)C12 (stereo partly specified)	inactive	–
COc1cc(/C=C/C(=O)O[C@H]2[C@H](O)[C@@H](CO)O[C@@]2(CO)O[C@H]2O[C@H](CO)[C@@H](O)[C@H](O)[C@H]2O)ccc1O	inactive	–
CC1(C(=O)O)CCCC2(C)C3CCC4CC3(CCC12)CC4=O (stereo unspecified)	inactive	–

SMILES	Potency	activity change, negative = cytotoxicity
C/C=C/C(O)C1OC(=O)CC1Nc1ccc(C(=O)O)cc1 (stereo unspecified)	inactive	–
C=C(CO[C@@H]1O[C@H](CO[C@@H]2OC[C@](O)(CO)[C@H]2O)[C@@H](O)[C@H](O)[C@H]1O)C1Cc2cc(C(C)=O)ccc2O1 (stereo partly specified)	inactive	–
COc1ccc([C@@]2(O)c3c(ccc4c3OC(C)(CCC=C(C)C)C=C4)NC(=O)[C@@H]2OC)cc1 (stereo partly specified)	inactive	–
C=C1C[C@]23C[C@H]1[C@@H](O)C[C@H]2[C@@]12C=C[C@H](O)[C@@](C)(C(=O)O1)[C@H]2[C@@H]3C(=O)O	inactive	–
C=C1C(=O)O[C@@H]2C[C@H](C)[C@@]3(O)C=C(C(C)=O)[C@]4(CC3C[C@H]12)C(=O)O[C@H]1C[C@@H](C)C(CCC(C)=O)=CC[C@H]14 (stereo partly specified)	inactive	–
CCC(C)C(=O)OC1CC(C)C=C2C=CC(C)C(CCC(O)CC(O)CC(=O)O)C21 (stereo unspecified)	inactive	–
OC[C@H]1O[C@@H](OCCc2ccccc2)[C@H](O[C@@H]2OC[C@](O)(CO)[C@H]2O)[C@@H](O)[C@@H]1O	inactive	–
CC1=C(C(=O)O)/C(=C\CO[C@@H]2O[C@H](CO)[C@@H](O)[C@H](O)[C@H]2O)C(OC(=O)/C=C\c2ccc(O)cc2)C1 (stereo partly specified)	inactive	–
CC1(C)CCCC2(C)C1C(O)C=C(CO)C2(O)CO (stereo unspecified)	inactive	–
C/C=C(\C)C(=O)OCC1OC(OC2OC(COC(=O)/C(C)=C/C)C(OC3OC(CO)C(OC(=O)/C(C)=C/C)C(OC(=O)/C(C)=C/C)C3O)C(O)C2O)C(O)C(O)C1OC1OC(CO)C(OC(=O)/C(C)=C/C)C(OC(=O)/C(C)=C/C)C1O (stereo unspecified)	–	-2.64% [at 11.6 µM] (inactive)
COc1c2c(c(C)c3c1C(=O)OC3)O[C@@]1(C)CCC3(C(C)(C)O)OC(=O)CC[C@]3(C)[C@H]1C2 (stereo partly specified)	inactive	–
COc1ccc(C[C@H](N)C(=O)N[C@@H]2[C@H](O)[C@H](n3cnc4c(N(C)C)ncnc43)O[C@@H]2CO)cc1	3.16 µM (active)	–
OC1CCC(Nc2ncc3nc(Nc4c(F)cc(F)cc4F)n([C@H]4CCOC4)c3n2)CC1 (stereo partly specified)	inactive	–
Cn1cc(-c2ccc3nnc(Sc4ccc5nn(C)cc5c4)n3n2)cn1	inactive	–
COc1cc(N)c(Cl)cc1C(=O)NC[C@@H]1CCN2CCC[C@@H]12	inactive	–
